Source: PubChem BioAssay AID651612 (The Scripps Research Institute Molecular Screening Center, 2012)
In all, about 2,200 compounds went through this assay and about 1,500 (68%) were called active. Cut-off read from the data, not from the text of the source: active = inhibition above about 23%; inactive = the rest. The set was probably picked from earlier hits. A selection follows.

target: Perilipin-5 (Homo sapiens) + 1-acylglycerol-3-phosphate O-acyltransferase ABHD5 (Homo sapiens) (UniProt Q00G26+Q8WTS1); experiment: ABHD5-PLIN5 interaction inhibitors, confirmation, biochemical, luminescence (AID 651612); conditions: at 4 µM, active compounds read high;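 note: 0% = DMSO vehicle wells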
Sequence (Q00G26 whole entry, looked up): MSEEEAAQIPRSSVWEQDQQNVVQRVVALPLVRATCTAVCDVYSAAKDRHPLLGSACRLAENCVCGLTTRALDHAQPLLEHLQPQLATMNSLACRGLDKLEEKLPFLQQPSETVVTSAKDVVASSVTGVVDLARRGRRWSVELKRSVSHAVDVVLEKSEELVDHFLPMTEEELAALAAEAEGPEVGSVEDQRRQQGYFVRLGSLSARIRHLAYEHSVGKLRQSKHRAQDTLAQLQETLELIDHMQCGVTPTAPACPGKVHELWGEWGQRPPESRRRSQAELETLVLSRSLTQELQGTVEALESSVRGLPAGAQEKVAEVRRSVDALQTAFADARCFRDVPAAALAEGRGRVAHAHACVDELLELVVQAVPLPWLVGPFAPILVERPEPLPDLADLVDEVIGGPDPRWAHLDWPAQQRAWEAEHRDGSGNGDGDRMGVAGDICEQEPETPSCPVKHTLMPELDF
Sequence (Q8WTS1 whole entry, looked up): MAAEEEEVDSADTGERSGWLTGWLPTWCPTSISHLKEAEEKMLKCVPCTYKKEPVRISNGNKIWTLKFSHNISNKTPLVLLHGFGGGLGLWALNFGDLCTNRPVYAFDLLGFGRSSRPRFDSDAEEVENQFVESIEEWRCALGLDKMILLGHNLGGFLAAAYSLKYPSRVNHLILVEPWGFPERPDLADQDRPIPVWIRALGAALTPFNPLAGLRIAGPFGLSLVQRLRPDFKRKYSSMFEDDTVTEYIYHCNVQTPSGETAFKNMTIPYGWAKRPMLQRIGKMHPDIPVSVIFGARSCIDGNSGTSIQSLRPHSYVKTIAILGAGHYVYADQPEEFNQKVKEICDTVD

inhibition, inactive:
CCc1ccc(NC(=O)CSc2nnc(-c3cnccn3)n2Cc2ccco2)cc1 19.6%, COc1ccc2sc(-c3ccccc3OC)c(-c3ccc(OCCN4CCCC4)cc3)c2c1 15.5%, CN(C)CCCNC(=O)/C=C/c1ccc(OCc2c(F)cccc2Cl)cc1 10.8%, NC(=O)c1nsc(C(=O)N(CC(=O)NCc2ccc(F)cc2)Cc2ccco2)c1N 4.49%, Cc1c(CCOC(=O)CC23CC4CC(CC(C)(C4)C2)C3)sc[n+]1Cc1ccc([N+](=O)[O-])cc1 16.8%, Nc1cccc(OCCCCCOc2cccc(N)c2)c1 3.48%, COC(=O)c1cnn2c(C(F)(F)F)cc(-c3ccco3)nc12 14%, CCN1/C(=C\c2ccc3ccccc3[n+]2CC)Sc2cc(C)ccc21 16.8%, Cc1nc2sc(C(c3ccco3)N3CCOCC3)c(O)n2n1 (configuration not stated) 5.85%, CC1(Oc2ccccc2-c2ccno2)CCN(Cc2ccc(-c3ccccc3)o2)C1 (configuration not stated) 16.2%, O=C(Cn1nc(CNc2ccc(Cl)cc2)[n+]2c1CCCCC2)c1ccc(Cl)cc1 19.8%, Cc1cccc(NC(=O)c2ccc3nsnc3c2)c1C 2.22%, COc1cccc2sc(N(CCCN(C)C)C(=O)C(c3ccccc3)c3ccccc3)nc12 18.3%, Cc1ccn(C(CC(=O)c2ccc(Br)cc2)C(=O)O)n1 (configuration not stated) 6%, OC(CNCC1CCCO1)Cn1c2ccc(Br)cc2c2cc(Br)ccc21 (configuration not stated) 12.6%, COc1ccccc1C1/C(=C(/O)c2ccc(C)cc2)C(=O)C(=O)N1Cc1ccco1 (configuration not stated) 2.17%, COC(=O)C1(C)NC(c2ccccc2OC)C2C(=O)N(c3ccccc3)C(=O)C21 (configuration not stated) -5.37%, O=c1[nH][nH]c2c1[C@H](c1ccc(Cl)cc1)O[C@H](CCc1ccccc1)C2 2.53%, O=C(NCCOCc1ccc(Cl)cc1)c1ncn[nH]1 6.41%, CCS(=O)(=O)Nc1ccc(C2=NN(S(=O)(=O)c3ccc(F)cc3)C(c3ccco3)C2)cc1 (configuration not stated) 10.4%, Cc1cc2c(c(=O)n1Cc1ccco1)C(c1ccccc1)C(C#N)=C(N)O2 (configuration not stated) 19%

inhibition, active:
O=C1C=C(c2ccc(Cl)cc2)C(=O)N1Nc1ccccc1 102%, O=C(NC1CCCCC1)C(c1cc2ccccc2o1)n1c(=O)c(-c2ccco2)nc2ccccc21 (configuration not stated) 80.4%, O=C1C=CC(=O)N1c1ccc(N2CCCCC2)cc1 36.2%, O=C(O)c1ccc2c(c1)C(=O)N(c1ccc(/C=C/C(=O)c3ccccc3)cc1)C2=O 94.7%, CCn1c(SC)nc(O)c(C(c2ccc(OC)c(O)c2)c2c(O)nc(SC)n(CC)c2=O)c1=O 62%, O=[N+]([O-])c1c(NCCO)cc(Sc2nc3ccccc3s2)c2nonc12 51.7%, CCC(C(=O)OCCN(CC)CC)c1ccccc1 (configuration not stated) 79.4%, Cc1[nH]c(=O)c(C(=O)/C=C/c2ccccc2)c2c1CCCC2 56.5%, c1ccc(CCC2=NCCn3cccc32)cc1 28.8%, Cc1cccc(C)c1NC(=O)C(c1cccc2ccccc12)n1c(=O)c(-c2ccco2)nc2ccccc21 (configuration not stated) 53%, Cc1ccc(CS(=O)(=O)c2ncc(Cl)c(C(=O)Nc3nnc(C)s3)n2)cc1 79.9%, O=[N+]([O-])/C=C/c1ccc2c(ccn2Cc2ccccc2)c1 103%, O=C(N/N=C/C=C/c1ccco1)c1cccs1 40.2%, O=C(CCl)Nc1ccc(Sc2ccc(NC(=O)CCl)cc2)cc1 40.2%, C=C1C(=O)[C@]23C[C@H]1CCC2[C@@]1(C)C(C[C@@H]3O)[C@](C)(C(=O)O)CC[C@@H]1O (some centres not stated) 34.6%, Cn1sc(=O)c2cc(S(=O)(=O)NC3CC3)ccc21 34.2%, C=C(C)C(=O)O[C@H]1C/C(C)=C\C(=O)/C=C(\C)[C@H](O)[C@@H]2OC(=O)C(=C)[C@@H]21 45.7%, COc1ccc(/C=C/C(=O)c2ccc(NS(=O)(=O)c3ccc(C)cc3)cc2)cc1O 55.4%, COCCN(CCOC)c1nc(N)c2c(N)nc3c(c2c1C#N)CC(=O)N3Cc1ccc(Cl)cc1 32.1%, O=C(/C=C(O)/C=C/c1ccc(O)cc1)/C=C/c1ccc(O)cc1 63.4%, Cc1cc(-c2n[nH]c(=S)n2/N=C/C(Br)=C/c2ccccc2)n[nH]1 63%, Cc1ccc(Cc2c(-c3ccco3)nc3ccc(Cl)cn23)cc1 32.4%, Cc1ccc(NC(=O)c2cc(-c3ccc(C)o3)nc3ccccc23)nc1 24%, O=C(/C(=C/c1cccc(Cl)c1)c1nc2ccccc2[nH]1)c1ccccc1 98.9%, Cc1cc(C)nc(S/C=C/C(=O)c2ccccc2)n1 96.8%, CC1=CC(C)(C)Nc2ccc(OC(=O)CN3C(=O)C4CCCCC4C3=O)cc21 (configuration not stated) 83.2%, CC(=O)Nc1ccc(C=CC(=O)c2ccc([N+](=O)[O-])cc2)cc1 84.1%, N#Cc1ccccc1S(=O)(=O)N1CCN(Cc2c(O)ccc3ccccc23)CC1 53%, COc1ccc(-c2cc(C(F)(F)F)nc(S(C)(=O)=O)n2)cc1OC 52.6%, O=C(Nc1ccccc1Cl)/C(Cl)=C(\Cl)S(=O)c1ccccc1 (configuration not stated) 101%, CCN1CCC(O)(/C=C/c2ccc(C)cc2)C(C(=O)/C=C/c2ccc(C)cc2)C1 (configuration not stated) 90.5%, CCCCOC(=O)CNc1nnc(SCC(=O)OCC)[nH]c1=O 69.3%, Cc1nc(-c2ccccc2)sc1C(=O)/C=C/c1ccccc1 81.5%, O=C1C(Cl)=C(Oc2ccccc2)C(=O)c2ccccc21 85.3%, N#Cc1ccc(C(C(=O)NCc2ccccc2)n2c(=O)c(-c3ccco3)nc3ccccc32)cc1 (configuration not stated) 91.9%, CCOC(=O)C(=Cc1ccccc1OC)C(=O)OCC 60.3%
